40 compounds from PubChem BioAssay (NCI) can be followed below.

Each structure is given as a SMILES string. About 79,000 compounds went through this panel and 15% of them were active in at least one assay; those are over-represented in the sample as a whole. Values without a mark were called inactive. Calls of active or inactive are those of the source. Rule as the data show it: active = growth inhibition above about 70%; inactive = the rest.

The nature of this assay: NCI Yeast Anticancer Drug Screen. Data for the mec2-1 strain (AID 157). Particulars: S. cerevisiae mec2-1 strain, at 50.0 µM, hits give high values. A digest of the protocol:
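Using mec2-1 yeast: add compound, measure growth, express inhibition versus vehicle-treated cultures.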
Turning to `CCOC(=O)/C=C\n1c(=O)cc(C)c2ccccc21`, the growth inhibition was 23.7%.

On to `C[n+]1cc(I)cc2ccccc21`, for which the growth inhibition was -3.45%.

`CC(=O)Oc1cc2oc([O-])c[n+]2c2ccccc12`: the growth inhibition was 14.2%.

Turning to `N#CNc1ccccc1`, the growth inhibition is 6.15%.

For `COC(O)C(=O)c1c2c(cc3c1CCC3)CCC2` (stereo not given), the growth inhibition was 45.8%.

Turning to `C=CCCCCCCCC(O)C1C[C@H](O)C(CCCCC)O1` (stereo not given in full), the growth inhibition was -16.9%.

For the compound `CCOC(=O)C1C(c2ccc(N(C)C)cc2)c2cc3c(cc2OC1(C)N1CCCC1)OCO3` (stereo not given), the growth inhibition is 9.1%.

Take `Cc1c2ccccc2nc(CSCCO)[n+]1[O-]`: the growth inhibition was -22.1%.

`CNC(=O)/C=C/C1=CN2C(=O)c3ccc(C)c(O)c3NC(OC)C2C1` (stereo not given): the growth inhibition is 93.7% (active).

`COC(OC)C1(CCc2ccccc2)NC(=O)N(C)C1=O` (stereo not given): the growth inhibition was 2.2%.

In the case of `ClC(Cl)C1OCCCO1`, the growth inhibition is -17.4%.

`OC(CN(C1CCCCC1)C1CCCCC1)c1ccnc2c(Cl)cc(Cl)cc12` (stereo not given): the growth inhibition is -1%.

As to `CC(=O)OC1CCC2(C)C(CCC3C2C(=O)C(Br)C2(C)C(C(C)=O)CCC32)C1` (stereo not given), the growth inhibition was 0.5%.

`CCCCSc1ccc2n(C)c(-c3ccc(/C=N\NC(=O)c4ccc(C(=O)N/N=C\c5ccc(-c6c[n+]7cc(SCCCC)ccc7n6C)cc5)cc4)cc3)c[n+]2c1`: the growth inhibition was -14.7%.

As to `O=C(O)c1c[nH]c(=O)[nH]c1=O.[Cu+2]`, the growth inhibition was -13%.

`COc1cccc2c1OC(=O)NC2O` (stereo not given): the growth inhibition is -4.3%.

For `COc1c(Cl)cc(Cl)c(C)c1C(C)C(=O)O` (stereo not given), the growth inhibition was 5.85%.

`COc1ccc(NC(=O)Oc2ccc3c(C)cc(=O)oc3c2)c(OC)c1` (tested in a mixture with another compound): the growth inhibition was -6.2%.

For the compound `C(=N\N=C\c1ccccc1)/c1ccccc1`, the growth inhibition is 4.65%.

As for `COC(=O)C1CC(=O)N(C)c2sc(C)c(C)c2C1=O` (stereo not given), the growth inhibition is 94.5% (active).

Take `CC1CCCC(CCO)CC1` (stereo not given): the growth inhibition was 5.8%.

`CC(N)(C(=O)O)c1ccccc1` (stereo not given): the growth inhibition was -2.45%.

Turning to `O=C1CC[C@@H](S(=O)(=O)c2ccccc2)[C@@H](/C=C/c2ccccc2)O1`, the growth inhibition is -1.75%.

Turning to `CC(=O)/C(=C\c1ccccc1)C(=O)CCN(C)C`, the growth inhibition is 36.6%.

In the case of `CCN(CC)C(=O)c1ccc(C(C)C)cc1`, the growth inhibition is 14.8%.

For the compound `O=[N+]([O-])c1ccc(OCCCCCBr)c(Cl)c1`, the growth inhibition is 47.1%.

For `O=[N+]([O-])c1cc(Br)cc2c1[nH]c1nc3ccc(C(F)(F)F)cc3nc12`, the growth inhibition is -17.9%.

As for `O=c1cc(NC(c2ccccc2)c2ccccc2)[nH]c(=O)[nH]1`, the growth inhibition is 22.1%.

Consider `N#C[C@H](c1nc2ccccc2[nH]1)c1nc2ccccc2nc1Cl`, for which the growth inhibition is 2.5%.

As to `CCN(CC)CCNC(=O)c1cn2c(ccc3sc4ccccc4c(=O)c32)n1`, the growth inhibition is 57.5%.

For the compound `O=C(NCc1ccco1)Nc1ccccc1`, the growth inhibition was -21.2%.

On to `CCO[C@H]1c2cc3c(cc2[C@@H](c2cc(OC)c(OC)c(OC)c2)[C@H]2C(=O)OC[C@@H]21)OCO3`, for which the growth inhibition was 6.25%.

For the compound `CC(C)/C=N\n1c(N)c(C#N)c(C#N)c1C(C)C`, the growth inhibition is -5.2%.

With `N#CCC(=O)NCCc1c[nH]c2ccccc12`, the growth inhibition is 0.2%.

In the case of `CCOC(=O)C(C(=O)OCC)=C1c2ccccc2Oc2ccccc21`, the growth inhibition is 8%.

In the case of `N#CCCCCC12C3C(=O)N(c4ccccc4)C(=O)C3ON1O[C@@H]1C(=O)N(c3ccccc3)C(=O)[C@@H]12` (stereo not given in full), the growth inhibition was 19.3%.

On to `O=C1c2ccccc2-c2nc(-c3ccncc3)cc3c2c1nc1ccccc13`, for which the growth inhibition is 18.4%.

On to `COc1ccccc1C(=O)N(C)c1ccc(Cl)c(C(=O)OC(C)C)c1`, for which the growth inhibition is 24.7%.

Take `Cc1cn(CCCCCCCCCCCCOc2c3occc3cc3ccc(=O)oc23)c(=O)[nH]c1=O`: the growth inhibition was 4.6%.

On to `O=CNc1ccc(Br)cc1`, for which the growth inhibition was -0.9%.
